Measurements from PubChem BioAssay (NCI).
“And” between values parts separate entries of the source, which are not always exact repeats. Identical values can stand only once. The panel holds about 83,000 compounds, 20% with a hit somewhere; the sample as a whole holds those more often.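 Single-dose data. Exposure time 48 hours. Values below 10 considered active.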 The source made the active and inactive calls.

Test system: MDA-MB-468 breast
Test: NCI-60 one-dose screen, 48 h (100 = growth as untreated, 0 = no growth, -100 = all killed)
Conditions: 10 µM unless noted

| SMILES | growth |
| --- | --- |
| CC(C)(C)NCC(O)c1ccccc1Cl (configuration not stated) | -12.6% (active) |
| CC(C)(C)C(=O)OCOP(=O)(OCOC(=O)C(C)(C)C)C1CCCN(O)C1=O (configuration not stated) | -8.03% (active) |
| Cc1ccccc1NC(=NCCCN1CC1)Nc1ccccc1C | 54.7% (inactive) |
| COc1cc(/C=C\c2cc(OC)c(OC)c(OC)c2)cc(NS(=O)(=O)c2cccc(Cl)c2)c1OC | 47% (inactive) |
| CC1(C)C2CCC1(CS(=O)(=O)O)C(=O)C2 (configuration not stated) | 123% (inactive) |
| Cc1ccc(C(=O)O[C@H](C(=O)O)[C@H](OC(=O)c2ccc(C)cc2)C(=O)O)cc1 | 103% (inactive) |
| O=C(CC1(O)C(=O)Nc2ccc(Br)cc21)c1ccc(C(=O)NCC2CCC3(CC2)OOC2(CCCCC2)OO3)cc1 (configuration not stated) | 48.7% (inactive) |
| NC(=Nc1ccccc1)N[N+](=O)[O-] | 92.2% (inactive) |
| CC(=O)O[C@@H]1C[C@H]2O[C@@H]3C=C(C)CC[C@]3(C)[C@]1(C)[C@]21CO1 | 39.3% (inactive) |
| O=C1NC(=O)C(Cc2ccccc2)(Cc2ccccc2)C(=O)N1 | 113% (inactive) |
| CCOC(=O)C(NC(=O)C(Cc1ccc(N(CCCl)CCCl)cc1)NC(C)=O)C(C)C (configuration not stated) | 92.3% (inactive) |
| Cc1ccc(C(=O)NCCCOc2ccc(N)cc2Cl)cc1S(=O)(=O)F | 84.6% (inactive) |
| CN1C2CCC1[C@@H](COC(=O)c1ccccc1)[C@@H](O)C2 (some centres not stated) | 86.1% (inactive) |
| CC(=O)O[C@H](C[C@H](C(C)C)N(C)C(=O)[C@@H](NC(=O)[C@H]1CCCCN1C)C(C)C)c1nc(C(=O)N[C@@H](Cc2ccccc2)C[C@H](C)C(=O)O)c(CCOCc2ccccc2)s1 | 1.12% (active) |
| CC[C@H](C)[C@H](NC(=O)Nc1ccccc1)C(=O)N(C)[C@H](C[C@@H](OC(C)=O)c1nc(C(=O)N[C@@H](Cc2ccccc2)C[C@H](C)C(=O)OC)cs1)C(C)C | -1.4% (active) |
| COc1ccc(S(=O)(=O)Nc2c(/C=C\c3cc(OC)c(OC)c(OC)c3)ccc(OC)c2O)cc1OC | 14.1% (inactive) |

| SMILES | growth |
| --- | --- |
| Cc1cc(NC(=O)NCCOc2ccc(N3C(N)=NC(N)=NC3(C)C)cc2Cl)ccc1S(=O)(=O)F | 29% (inactive) |
| COc1ccc([As]=[As]c2ccc(OC)c(NCS(=O)(=O)O)c2)cc1NCS(=O)(=O)O (configuration not stated) | -54.2% (active) |
| O=[N+]([O-])c1c(Br)sc(Br)c1[N+](=O)[O-] | 1.55% (active) |
| C=CC[PH+](c1ccccc1)c1ccccc1.C=CC[PH+](c1ccccc1)c1ccccc1.[Pt+2].[S-]c1nc2ccccc2[nH]1.[S-]c1nc2ccccc2[nH]1 | -14% (active) |
| C[C@]12CCC(=O)C[C@@H]1CC[C@@H]1[C@@H]2CC[C@]2(C)[C@@H](OC(=O)N(CCCl)N=O)CC[C@@H]12 | -45.8% (active) |
| NC(Cc1ccccc1)c1ccccc1 (configuration not stated) | 107% (inactive) and 105% (inactive) |
| COc1ccc(O)c(CNC(=O)CN2CCCC2=O)c1 | 108% (inactive) |
| CC[C@H](NC(=O)[C@H]1CCCCN1C)C(=O)N(C)[C@H](C[C@@H](OC(C)=O)c1nc(C(=O)N[C@@H](Cc2ccccc2)C[C@H](C)C(=O)O)cs1)C(C)C | 17.6% (inactive) |
| NC(=O)c1cc([N+](=O)[O-])c(Cl)c([N+](=O)[O-])c1Cl | -84.9% (active) |
| O=C(O)C1C(C(=O)O)C2(Cl)C(Cl)=C(Cl)C1(Cl)C2(Cl)Cl (configuration not stated) | 105% (inactive) and 113% (inactive) |
| CC(=O)O[C@H]1CC[C@H]2[C@@H]3CC=C4c5nc(-c6ccccc6)sc5CC[C@]4(C)[C@H]3CC[C@]12C | 57.2% (inactive) |
| N#CCc1ccccc1 | 101% (inactive) |
| O=C1Nc2ccccc2C2c3cccn3-c3ccccc3CN12 (configuration not stated) | 30.5% (inactive) |
| C/C=C/CC(C)C(O)[C@H](NC(=O)[C@@H]1CCCN1C(=O)C(C)(C)NC(=O)CCCCCCCCC)C(=O)N[C@@](C)(CC)C(=O)N[C@@H](CCC(N)=O)C(=O)N[C@H](CCC(N)=O)C(=O)NC(C)(C)C(=O)N[C@@](C)(CC)C(=O)N[C@@H](CCC(N)=O)C(=O)N[C@H](CC(C)C)C(=O)N[C@H](CO)CC(C)C (some centres not stated) | 99.2% (inactive) and -78.2% (active) |
| O=[N+]([O-])c1cc(Cl)c(Cl)c([N+](=O)[O-])c1Cl | 9.01% (active) |
| CCOP(=O)(Nc1ccc2c(c1)/C(=N/NC(N)=S)c1ccccc1-2)OCC | 86% (inactive) |
